# Data: ChEMBL document CHEMBL2218924, “A broad activity screen in support of a chemogenomic map for kinase signalling research and drug discovery” (Biochem J, 2013)
# Columns and labels:
# [1] = molecular target: T1, Ephrin type-A receptor 3 (Homo sapiens) (UniProt P29320); details: at 10 µM
# T1 sequence (whole entry): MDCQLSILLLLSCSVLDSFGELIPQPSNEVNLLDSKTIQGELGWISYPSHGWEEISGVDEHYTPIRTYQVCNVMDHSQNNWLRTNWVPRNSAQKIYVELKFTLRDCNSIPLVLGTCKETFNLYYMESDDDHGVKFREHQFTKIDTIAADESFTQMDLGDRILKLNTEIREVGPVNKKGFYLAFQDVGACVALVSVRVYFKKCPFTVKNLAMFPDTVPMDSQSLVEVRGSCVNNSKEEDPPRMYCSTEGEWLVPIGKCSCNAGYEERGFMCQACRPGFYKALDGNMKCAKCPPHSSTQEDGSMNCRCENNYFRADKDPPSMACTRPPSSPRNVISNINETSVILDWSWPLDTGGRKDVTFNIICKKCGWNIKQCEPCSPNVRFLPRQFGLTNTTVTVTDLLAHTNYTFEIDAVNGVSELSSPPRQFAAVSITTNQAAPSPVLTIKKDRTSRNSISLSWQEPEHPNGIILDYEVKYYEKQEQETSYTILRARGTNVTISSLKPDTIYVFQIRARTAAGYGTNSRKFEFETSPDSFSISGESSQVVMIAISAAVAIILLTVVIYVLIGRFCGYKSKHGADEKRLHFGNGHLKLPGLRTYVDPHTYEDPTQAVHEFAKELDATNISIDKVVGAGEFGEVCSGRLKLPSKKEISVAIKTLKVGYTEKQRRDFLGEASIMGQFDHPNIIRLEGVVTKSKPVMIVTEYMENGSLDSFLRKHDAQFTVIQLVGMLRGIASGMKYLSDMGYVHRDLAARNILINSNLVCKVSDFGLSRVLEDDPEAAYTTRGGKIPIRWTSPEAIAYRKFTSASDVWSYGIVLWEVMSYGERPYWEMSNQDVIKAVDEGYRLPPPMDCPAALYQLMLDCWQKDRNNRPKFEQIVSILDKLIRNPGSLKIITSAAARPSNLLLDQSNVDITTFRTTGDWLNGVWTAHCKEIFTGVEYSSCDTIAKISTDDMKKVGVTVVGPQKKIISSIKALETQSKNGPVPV
# [2] = molecular target: Ephrin type-A receptor 4 (Homo sapiens) (UniProt P54764); details: at 10 µM
# Sequence of Ephrin type-A receptor 4 (Homo sapiens) (P54764 whole entry): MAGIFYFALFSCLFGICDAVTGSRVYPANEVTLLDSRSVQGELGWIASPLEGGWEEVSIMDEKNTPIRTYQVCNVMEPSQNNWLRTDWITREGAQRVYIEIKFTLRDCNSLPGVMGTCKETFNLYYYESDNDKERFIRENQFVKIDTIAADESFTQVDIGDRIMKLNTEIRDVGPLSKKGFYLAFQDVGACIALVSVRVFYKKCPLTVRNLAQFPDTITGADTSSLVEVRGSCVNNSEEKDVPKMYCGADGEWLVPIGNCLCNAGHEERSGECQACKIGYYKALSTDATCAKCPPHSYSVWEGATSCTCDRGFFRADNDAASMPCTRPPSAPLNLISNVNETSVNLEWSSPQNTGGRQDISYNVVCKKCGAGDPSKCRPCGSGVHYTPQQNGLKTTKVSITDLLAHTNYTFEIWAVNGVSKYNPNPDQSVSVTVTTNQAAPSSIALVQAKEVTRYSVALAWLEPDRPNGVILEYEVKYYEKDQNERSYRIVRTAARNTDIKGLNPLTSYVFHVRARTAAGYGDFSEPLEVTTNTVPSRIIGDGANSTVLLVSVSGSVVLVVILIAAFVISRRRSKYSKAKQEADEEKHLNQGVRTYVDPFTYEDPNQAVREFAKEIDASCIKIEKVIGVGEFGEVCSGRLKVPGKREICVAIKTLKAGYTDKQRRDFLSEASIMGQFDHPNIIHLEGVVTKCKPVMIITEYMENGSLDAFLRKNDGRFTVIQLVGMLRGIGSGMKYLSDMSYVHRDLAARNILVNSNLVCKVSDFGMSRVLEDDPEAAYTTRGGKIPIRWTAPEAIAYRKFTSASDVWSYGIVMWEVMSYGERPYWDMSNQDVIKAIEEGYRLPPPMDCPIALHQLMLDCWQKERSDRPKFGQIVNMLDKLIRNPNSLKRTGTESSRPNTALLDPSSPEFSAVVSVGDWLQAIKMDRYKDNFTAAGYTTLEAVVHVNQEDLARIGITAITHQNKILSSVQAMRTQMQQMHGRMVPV
# [3] = molecular target: Ephrin type-A receptor 7 (Homo sapiens) (UniProt Q15375); details: at 1 µM
# Sequence of Ephrin type-A receptor 7 (Homo sapiens) (Q15375 28-998 limits assumed): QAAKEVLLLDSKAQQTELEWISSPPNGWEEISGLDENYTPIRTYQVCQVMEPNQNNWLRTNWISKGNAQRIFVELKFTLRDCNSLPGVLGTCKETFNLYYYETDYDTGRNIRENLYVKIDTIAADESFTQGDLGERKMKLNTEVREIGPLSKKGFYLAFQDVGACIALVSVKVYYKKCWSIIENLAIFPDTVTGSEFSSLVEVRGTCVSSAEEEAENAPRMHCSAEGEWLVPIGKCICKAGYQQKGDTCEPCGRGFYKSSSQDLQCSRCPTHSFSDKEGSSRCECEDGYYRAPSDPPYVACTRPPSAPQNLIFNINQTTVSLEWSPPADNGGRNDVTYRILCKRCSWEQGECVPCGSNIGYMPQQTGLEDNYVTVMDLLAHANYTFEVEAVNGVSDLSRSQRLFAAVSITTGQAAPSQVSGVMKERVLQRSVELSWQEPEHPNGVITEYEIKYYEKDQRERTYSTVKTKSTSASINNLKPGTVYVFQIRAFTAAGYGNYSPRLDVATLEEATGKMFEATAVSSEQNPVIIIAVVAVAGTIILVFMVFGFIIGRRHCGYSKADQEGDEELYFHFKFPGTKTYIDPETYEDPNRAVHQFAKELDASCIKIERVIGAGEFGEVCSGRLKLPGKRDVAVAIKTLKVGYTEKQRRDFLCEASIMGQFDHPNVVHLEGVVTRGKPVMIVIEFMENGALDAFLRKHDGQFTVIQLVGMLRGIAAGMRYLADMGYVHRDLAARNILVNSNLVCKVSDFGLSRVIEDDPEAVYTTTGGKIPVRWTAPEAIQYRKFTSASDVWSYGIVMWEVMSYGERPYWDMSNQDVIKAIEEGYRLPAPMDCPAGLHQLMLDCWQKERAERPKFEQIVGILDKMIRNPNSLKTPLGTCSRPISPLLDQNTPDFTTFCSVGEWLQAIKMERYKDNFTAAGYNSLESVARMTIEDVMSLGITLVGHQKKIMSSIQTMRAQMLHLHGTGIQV
# [4] = molecular target: Ephrin type-A receptor 7 (Homo sapiens) (UniProt Q15375); details: at 10 µM
# [5] = molecular target: T2, Ephrin type-A receptor 8 (Homo sapiens) (UniProt P29322); details: at 1 µM
# T2 sequence (whole entry): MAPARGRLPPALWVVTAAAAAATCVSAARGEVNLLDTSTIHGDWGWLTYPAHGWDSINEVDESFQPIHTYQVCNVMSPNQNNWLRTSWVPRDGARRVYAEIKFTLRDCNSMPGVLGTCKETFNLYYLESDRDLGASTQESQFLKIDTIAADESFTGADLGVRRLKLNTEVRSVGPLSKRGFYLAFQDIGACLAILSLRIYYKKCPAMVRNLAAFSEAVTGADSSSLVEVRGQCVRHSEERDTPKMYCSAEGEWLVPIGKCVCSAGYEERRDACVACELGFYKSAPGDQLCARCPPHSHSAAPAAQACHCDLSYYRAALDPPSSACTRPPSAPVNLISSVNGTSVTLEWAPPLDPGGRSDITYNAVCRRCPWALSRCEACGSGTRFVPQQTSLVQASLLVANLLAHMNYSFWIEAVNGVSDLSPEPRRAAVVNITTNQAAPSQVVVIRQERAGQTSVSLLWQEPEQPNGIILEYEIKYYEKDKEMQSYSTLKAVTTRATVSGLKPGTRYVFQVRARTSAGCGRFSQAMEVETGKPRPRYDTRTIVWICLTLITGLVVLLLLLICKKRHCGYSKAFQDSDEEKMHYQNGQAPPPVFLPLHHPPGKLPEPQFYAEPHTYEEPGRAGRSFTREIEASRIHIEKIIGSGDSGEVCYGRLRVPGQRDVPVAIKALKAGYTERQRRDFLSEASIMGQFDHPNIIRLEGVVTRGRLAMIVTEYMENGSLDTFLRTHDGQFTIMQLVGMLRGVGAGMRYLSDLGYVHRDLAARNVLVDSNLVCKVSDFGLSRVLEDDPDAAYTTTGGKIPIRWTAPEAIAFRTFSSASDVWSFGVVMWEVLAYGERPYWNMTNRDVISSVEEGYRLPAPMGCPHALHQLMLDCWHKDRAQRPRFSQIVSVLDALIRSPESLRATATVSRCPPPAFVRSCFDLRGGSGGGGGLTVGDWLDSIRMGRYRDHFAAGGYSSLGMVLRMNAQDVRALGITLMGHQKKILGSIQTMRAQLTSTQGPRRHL
# [6] = molecular target: T2, Ephrin type-A receptor 8 (Homo sapiens); details: at 10 µM
# [7] = molecular target: T3, Ephrin type-B receptor 1 (Homo sapiens) (UniProt P54762); details: at 1 µM
# T3 sequence (whole entry): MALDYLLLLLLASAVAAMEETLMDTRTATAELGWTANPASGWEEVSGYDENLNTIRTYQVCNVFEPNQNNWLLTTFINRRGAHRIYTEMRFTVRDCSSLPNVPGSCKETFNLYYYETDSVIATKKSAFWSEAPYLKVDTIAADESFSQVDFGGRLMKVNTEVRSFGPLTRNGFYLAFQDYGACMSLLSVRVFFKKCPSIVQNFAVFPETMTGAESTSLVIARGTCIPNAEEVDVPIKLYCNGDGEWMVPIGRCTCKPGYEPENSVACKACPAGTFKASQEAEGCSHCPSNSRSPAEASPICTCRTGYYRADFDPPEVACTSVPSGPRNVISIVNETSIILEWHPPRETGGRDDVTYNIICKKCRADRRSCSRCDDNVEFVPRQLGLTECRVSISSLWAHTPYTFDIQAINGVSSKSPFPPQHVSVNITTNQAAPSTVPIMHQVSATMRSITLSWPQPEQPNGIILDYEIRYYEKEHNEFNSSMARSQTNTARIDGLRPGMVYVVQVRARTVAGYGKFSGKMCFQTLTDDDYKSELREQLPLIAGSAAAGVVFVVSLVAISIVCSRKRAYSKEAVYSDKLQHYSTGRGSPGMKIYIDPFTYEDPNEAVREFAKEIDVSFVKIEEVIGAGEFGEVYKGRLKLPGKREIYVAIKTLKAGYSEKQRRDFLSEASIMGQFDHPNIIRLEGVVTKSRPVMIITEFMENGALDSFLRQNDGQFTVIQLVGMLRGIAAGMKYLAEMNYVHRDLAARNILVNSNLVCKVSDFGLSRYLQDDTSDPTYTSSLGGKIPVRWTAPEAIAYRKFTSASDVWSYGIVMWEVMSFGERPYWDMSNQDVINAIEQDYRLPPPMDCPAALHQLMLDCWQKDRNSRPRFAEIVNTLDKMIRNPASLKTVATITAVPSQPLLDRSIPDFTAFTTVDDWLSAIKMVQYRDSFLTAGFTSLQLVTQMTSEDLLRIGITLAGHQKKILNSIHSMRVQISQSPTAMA
# [8] = molecular target: T3, Ephrin type-B receptor 1 (Homo sapiens); details: at 10 µM
# [9] = molecular target: T4, Ephrin type-B receptor 2 (Homo sapiens) (UniProt P29323); details: at 1 µM
# T4 sequence (whole entry): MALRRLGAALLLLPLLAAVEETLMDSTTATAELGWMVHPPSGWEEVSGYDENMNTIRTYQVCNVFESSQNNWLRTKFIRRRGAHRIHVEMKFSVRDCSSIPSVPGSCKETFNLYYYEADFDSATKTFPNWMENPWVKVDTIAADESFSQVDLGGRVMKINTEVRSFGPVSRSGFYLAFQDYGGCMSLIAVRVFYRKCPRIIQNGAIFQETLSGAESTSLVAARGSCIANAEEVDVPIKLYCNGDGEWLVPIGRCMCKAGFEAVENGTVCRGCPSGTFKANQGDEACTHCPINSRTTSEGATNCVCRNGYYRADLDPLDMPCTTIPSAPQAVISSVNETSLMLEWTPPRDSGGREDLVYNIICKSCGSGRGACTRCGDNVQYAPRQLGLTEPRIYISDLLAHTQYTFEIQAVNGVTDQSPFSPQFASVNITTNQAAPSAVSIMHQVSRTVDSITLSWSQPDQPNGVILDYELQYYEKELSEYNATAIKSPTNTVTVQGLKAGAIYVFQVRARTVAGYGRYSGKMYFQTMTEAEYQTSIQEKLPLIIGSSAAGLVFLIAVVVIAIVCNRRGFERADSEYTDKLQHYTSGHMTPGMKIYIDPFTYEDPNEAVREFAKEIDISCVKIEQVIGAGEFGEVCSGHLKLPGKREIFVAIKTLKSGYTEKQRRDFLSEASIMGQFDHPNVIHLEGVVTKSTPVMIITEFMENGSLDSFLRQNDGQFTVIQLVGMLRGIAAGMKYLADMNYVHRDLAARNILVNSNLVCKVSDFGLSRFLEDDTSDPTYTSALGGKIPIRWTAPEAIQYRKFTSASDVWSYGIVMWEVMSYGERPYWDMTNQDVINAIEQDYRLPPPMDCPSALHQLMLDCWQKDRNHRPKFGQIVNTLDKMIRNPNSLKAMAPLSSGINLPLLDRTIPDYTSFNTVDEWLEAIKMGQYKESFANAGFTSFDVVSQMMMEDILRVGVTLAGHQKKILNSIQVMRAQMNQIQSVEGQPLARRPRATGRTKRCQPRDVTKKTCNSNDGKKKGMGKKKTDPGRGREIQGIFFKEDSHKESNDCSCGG
# [10] = molecular target: T4, Ephrin type-B receptor 2 (Homo sapiens); details: at 10 µM
# [11] = molecular target: T5, Ephrin type-B receptor 3 (Homo sapiens) (UniProt P54753); details: at 1 µM
# T5 sequence (whole entry): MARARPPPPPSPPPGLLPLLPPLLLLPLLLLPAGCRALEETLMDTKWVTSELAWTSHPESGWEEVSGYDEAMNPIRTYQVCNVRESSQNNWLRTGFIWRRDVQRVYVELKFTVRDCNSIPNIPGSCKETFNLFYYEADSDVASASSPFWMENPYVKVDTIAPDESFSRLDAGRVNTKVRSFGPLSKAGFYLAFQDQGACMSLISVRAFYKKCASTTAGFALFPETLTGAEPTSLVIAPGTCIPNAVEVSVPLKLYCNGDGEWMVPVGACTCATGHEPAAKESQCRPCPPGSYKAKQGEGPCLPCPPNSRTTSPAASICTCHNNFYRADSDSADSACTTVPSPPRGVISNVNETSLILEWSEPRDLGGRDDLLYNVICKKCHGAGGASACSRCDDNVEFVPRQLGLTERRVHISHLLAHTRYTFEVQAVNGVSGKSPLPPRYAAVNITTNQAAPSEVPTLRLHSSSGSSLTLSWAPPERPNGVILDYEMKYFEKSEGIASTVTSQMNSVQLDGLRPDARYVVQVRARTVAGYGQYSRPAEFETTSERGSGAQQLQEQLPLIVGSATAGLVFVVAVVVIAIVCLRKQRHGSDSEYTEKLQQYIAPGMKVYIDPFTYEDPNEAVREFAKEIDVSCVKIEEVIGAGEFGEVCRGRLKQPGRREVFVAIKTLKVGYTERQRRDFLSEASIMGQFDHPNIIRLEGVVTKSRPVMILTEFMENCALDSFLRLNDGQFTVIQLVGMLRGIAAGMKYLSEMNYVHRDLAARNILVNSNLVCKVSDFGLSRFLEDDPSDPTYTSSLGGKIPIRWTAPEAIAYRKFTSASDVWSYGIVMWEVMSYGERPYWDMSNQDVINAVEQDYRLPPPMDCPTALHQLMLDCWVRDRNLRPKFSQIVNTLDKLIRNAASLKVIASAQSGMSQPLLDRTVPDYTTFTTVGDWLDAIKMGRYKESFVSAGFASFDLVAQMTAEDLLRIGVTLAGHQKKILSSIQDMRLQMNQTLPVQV
# [12] = molecular target: T5, Ephrin type-B receptor 3 (Homo sapiens); details: at 10 µM
# [13] = molecular target: T6, Ephrin type-B receptor 4 (Homo sapiens) (UniProt P54760); details: at 1 µM
# T6 sequence (whole entry): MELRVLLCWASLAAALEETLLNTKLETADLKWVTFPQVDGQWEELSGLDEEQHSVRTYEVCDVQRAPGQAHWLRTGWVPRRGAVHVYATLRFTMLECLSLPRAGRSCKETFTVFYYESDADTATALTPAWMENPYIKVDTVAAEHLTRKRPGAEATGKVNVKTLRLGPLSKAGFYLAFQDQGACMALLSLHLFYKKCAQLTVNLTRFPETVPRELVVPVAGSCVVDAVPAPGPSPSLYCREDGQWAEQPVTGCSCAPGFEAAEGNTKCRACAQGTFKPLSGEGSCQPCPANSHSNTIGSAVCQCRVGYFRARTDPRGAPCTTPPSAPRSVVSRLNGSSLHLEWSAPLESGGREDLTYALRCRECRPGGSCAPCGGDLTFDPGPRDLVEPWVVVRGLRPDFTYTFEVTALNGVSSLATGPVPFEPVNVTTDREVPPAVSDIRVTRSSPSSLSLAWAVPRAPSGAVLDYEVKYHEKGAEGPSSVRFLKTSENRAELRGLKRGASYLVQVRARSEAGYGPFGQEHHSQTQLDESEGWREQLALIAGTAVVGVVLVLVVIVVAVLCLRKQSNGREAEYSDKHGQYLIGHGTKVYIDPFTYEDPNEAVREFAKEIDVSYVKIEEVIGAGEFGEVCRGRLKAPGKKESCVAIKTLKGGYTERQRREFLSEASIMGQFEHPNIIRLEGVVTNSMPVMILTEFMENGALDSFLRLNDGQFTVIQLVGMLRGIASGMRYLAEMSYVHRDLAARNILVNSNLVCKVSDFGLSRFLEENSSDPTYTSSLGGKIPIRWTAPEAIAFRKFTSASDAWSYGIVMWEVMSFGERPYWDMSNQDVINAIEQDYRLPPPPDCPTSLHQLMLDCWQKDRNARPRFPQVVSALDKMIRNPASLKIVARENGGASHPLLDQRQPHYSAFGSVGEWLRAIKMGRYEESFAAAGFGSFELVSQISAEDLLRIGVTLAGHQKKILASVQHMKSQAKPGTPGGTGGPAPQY
# [14] = molecular target: T6, Ephrin type-B receptor 4 (Homo sapiens); details: at 10 µM
# [15] = molecular target: Receptor tyrosine-protein kinase erbB-4 (Homo sapiens) (UniProt Q15303); details: at 1 µM
# Sequence of Receptor tyrosine-protein kinase erbB-4 (Homo sapiens) (Q15303 whole entry): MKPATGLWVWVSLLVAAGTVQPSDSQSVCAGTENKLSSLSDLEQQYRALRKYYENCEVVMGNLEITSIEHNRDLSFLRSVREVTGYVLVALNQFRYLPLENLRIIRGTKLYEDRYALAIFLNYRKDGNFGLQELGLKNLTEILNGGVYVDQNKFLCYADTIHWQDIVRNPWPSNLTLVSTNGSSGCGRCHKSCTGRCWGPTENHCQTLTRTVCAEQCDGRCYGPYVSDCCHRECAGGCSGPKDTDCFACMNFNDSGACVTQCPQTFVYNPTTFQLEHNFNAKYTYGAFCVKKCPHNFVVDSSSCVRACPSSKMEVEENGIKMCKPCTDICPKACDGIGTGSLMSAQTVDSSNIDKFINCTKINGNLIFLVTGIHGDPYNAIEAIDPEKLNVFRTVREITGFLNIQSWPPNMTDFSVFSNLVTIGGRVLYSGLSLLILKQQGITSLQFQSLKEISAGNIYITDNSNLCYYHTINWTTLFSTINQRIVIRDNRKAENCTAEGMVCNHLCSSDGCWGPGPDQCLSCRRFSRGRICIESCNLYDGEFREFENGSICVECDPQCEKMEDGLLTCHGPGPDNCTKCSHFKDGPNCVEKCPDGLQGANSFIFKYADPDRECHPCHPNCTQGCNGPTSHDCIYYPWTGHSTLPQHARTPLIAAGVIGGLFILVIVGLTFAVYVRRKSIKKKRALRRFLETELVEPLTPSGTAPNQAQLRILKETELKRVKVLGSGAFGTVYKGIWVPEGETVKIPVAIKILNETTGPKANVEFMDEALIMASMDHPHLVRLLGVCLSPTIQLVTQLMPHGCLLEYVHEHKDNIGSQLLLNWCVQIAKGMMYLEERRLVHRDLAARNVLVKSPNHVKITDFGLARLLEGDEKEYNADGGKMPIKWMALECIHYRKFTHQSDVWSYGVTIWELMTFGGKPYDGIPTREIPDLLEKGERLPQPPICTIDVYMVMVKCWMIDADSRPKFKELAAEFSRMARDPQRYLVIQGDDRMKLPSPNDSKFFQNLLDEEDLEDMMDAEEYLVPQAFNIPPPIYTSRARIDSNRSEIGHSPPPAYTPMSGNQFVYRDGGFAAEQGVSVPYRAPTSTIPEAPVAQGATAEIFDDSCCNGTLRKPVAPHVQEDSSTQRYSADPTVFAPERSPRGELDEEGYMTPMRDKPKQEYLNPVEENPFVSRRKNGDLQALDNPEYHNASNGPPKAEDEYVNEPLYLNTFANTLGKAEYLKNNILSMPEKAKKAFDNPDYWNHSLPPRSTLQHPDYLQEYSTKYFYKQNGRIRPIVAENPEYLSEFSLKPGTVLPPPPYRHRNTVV
# [16] = molecular target: Receptor tyrosine-protein kinase erbB-4 (Homo sapiens) (UniProt Q15303); details: at 10 µM
# [17] = molecular target: Focal adhesion kinase 1 (Homo sapiens) (UniProt Q05397); details: at 1 µM
# Sequence of Focal adhesion kinase 1 (Homo sapiens) (Q05397 2-1052 limits assumed): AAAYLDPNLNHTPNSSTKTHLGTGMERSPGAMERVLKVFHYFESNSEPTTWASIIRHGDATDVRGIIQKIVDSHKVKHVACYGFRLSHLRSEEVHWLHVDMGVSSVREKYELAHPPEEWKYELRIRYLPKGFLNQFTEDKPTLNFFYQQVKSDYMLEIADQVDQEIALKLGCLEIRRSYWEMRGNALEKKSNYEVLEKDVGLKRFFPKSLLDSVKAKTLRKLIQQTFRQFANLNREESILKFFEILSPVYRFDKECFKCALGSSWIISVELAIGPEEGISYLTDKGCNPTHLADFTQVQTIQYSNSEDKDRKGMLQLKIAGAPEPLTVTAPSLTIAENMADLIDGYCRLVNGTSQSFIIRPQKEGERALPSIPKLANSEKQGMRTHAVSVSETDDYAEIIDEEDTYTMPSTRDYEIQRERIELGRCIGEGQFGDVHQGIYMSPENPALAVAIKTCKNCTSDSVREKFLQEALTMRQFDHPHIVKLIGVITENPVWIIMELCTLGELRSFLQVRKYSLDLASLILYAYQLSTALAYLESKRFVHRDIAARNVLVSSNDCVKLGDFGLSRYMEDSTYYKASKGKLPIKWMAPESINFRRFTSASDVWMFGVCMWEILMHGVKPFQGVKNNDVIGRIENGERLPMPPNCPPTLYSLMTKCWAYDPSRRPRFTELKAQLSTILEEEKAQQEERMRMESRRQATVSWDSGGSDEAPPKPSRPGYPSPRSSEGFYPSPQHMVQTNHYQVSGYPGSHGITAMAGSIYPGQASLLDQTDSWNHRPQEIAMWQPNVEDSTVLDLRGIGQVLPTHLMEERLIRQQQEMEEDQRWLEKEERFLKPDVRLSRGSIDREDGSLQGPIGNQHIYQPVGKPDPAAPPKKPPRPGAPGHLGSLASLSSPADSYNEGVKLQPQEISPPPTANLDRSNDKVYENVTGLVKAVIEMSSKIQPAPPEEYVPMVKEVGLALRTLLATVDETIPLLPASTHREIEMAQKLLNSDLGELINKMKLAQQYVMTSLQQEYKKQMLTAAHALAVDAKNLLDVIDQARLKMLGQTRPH
compound,measurement,setting,value
CCN(CC)C(=O)c1ccc(Nc2nc(OCC3CCCCC3)c3nc[nH]c3n2)cc1,residual activity,[1],60%
same,residual activity,[2],73%
same,residual activity,[3],71%
same,residual activity,[4],7%
same,residual activity,[5],97%
same,residual activity,[6],64%
same,residual activity,[7],68%
same,residual activity,[8],4%
same,residual activity,[9],103%
same,residual activity,[10],32%
same,residual activity,[11],102% (inactive)
same,residual activity,[12],52%
same,residual activity,[13],72%
same,residual activity,[14],12%
same,residual activity,[15],74%
same,residual activity,[16],34%
same,residual activity,[17],72%
